Test results published in PubChem BioAssay (Tox21).
Where “and” joins values, the source holds several entries; their conditions need not be identical. Equal entries are not always repeated. Records with an inconclusive call do not appear. Some structures have more than one record in an assay (separate samples or runs), and their calls can disagree. Calls of active or inactive are those of the source. Unless noted, the call rests on the fitted dose curve; in most records, active means well fitted curve in the direction sought with a large enough effect in the repeat runs; inconclusive means weak or mixed curves; inactive means flat fitted curve, though single readings scatter.

Experiments:
[1] = qHTS assay to test for compound auto fluorescence at 535 nm (green) in HEK293 cells (AID 720680)
[2] = qHTS assay to test for compound auto fluorescence at 460 nm (blue) in HEK293 cell free culture (AID 720681)
In short: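 Compounds were added to cell-free DMEM with 10% FBS and fluorescence read directly. The blue channel used 405 nm excitation and 460 nm emission, with triamterene as the reference fluorophore.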

[3] = qHTS assay to test for compound auto fluorescence at 535 nm (green) in HEK293 cell free culture (AID 720682)
In short: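 Read-out: 485/535 nm fluorescence intensity, calibrated against fluorescein. Medium only (DMEM + 10% FBS, no cells); test compound or DMSO vehicle added by pintool before plate reading.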

[4] = qHTS assay to test for compound auto fluorescence at 590 nm (red) in HEK293 cell free culture (AID 720683); further: potency means the concentration at half of the fitted maximal effect
In short: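 Cell-free wells of DMEM with 10% FBS received compound, and intrinsic fluorescence was read at excitation/emission 540/590 nm. Values expressed as equivalence to Rose Bengal sodium.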

[5] = qHTS assay to test for compound auto fluorescence at 590 nm (red) in HepG2 cell free culture (AID 720684); further: potency means the concentration at half of the fitted maximal effect
In short: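 Compounds are added to culture medium (MEM, 10% FBS) lacking cells, then fluorescence is read at excitation 540 nm, emission 590 nm, with Rose Bengal sodium as the equivalency standard.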

[6] = qHTS assay to test for compound auto fluorescence at 460 nm (blue) in HepG2 cell free culture (AID 720685)
In short: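 Compound (23 nL) or DMSO pinned into cell-free MEM with 10% FBS; blue fluorescence read at 405/460 nm excitation/emission, expressed as auto-fluorescence equivalency to triamterene.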

[7] = qHTS assay to test for compound auto fluorescence at 460 nm (blue) in HepG2 cells (AID 720687)
In short: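 HepG2 cells in MEM with 10% FBS, attached overnight at 37 C, were exposed to compound or DMSO for 1 hr at 37 C, 5% CO2. Blue fluorescence was read at 405/460 nm, with triamterene as reference fluorophore.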

[8] = molecular target: Glucocorticoid receptor (Homo sapiens) (UniProt P04150); test: qHTS assay to identify small molecule agonists of the glucocorticoid receptor (GR) signaling pathway (AID 720691; active means well fitted activation curve with a large enough effect in the signal ratio in the repeat runs, not every such curve was filed as active; the % refers to the signal ratio; further: potency means the concentration at half of the fitted maximal effect)
In short: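 GR-bla HeLa cells carrying a GRE-driven beta-lactamase reporter, exposed to compounds for 18 h at 37 C. Reporter activation read as fluorescence after 2 h with LiveBLAzer B/G FRET substrate at room temperature.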

[9] = molecular target: Glucocorticoid receptor (Homo sapiens) (UniProt P04150); test: qHTS assay to identify small molecule antagonists of the glucocorticoid receptor (GR) signaling pathway (AID 720692; active means well fitted inhibition curve with a large enough effect in the signal ratio in the repeat runs, not every such curve was filed as active; the % refers to the signal ratio; further: potency means the concentration at half of the fitted maximal effect)
In short: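 GR-bla HeLa cells carrying a GRE-driven beta-lactamase reporter received compound after 4 h plating, then dexamethasone (5 nM final). After 18 h at 37C, the FRET substrate was loaded for 2 h at room temperature and fluorescence read.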

Measured: Potency
Tags describe the fitted curve by direction and shape or compound fluorescence and quenching.

Chain of Glucocorticoid receptor (Homo sapiens) (P04150 whole entry, looked up): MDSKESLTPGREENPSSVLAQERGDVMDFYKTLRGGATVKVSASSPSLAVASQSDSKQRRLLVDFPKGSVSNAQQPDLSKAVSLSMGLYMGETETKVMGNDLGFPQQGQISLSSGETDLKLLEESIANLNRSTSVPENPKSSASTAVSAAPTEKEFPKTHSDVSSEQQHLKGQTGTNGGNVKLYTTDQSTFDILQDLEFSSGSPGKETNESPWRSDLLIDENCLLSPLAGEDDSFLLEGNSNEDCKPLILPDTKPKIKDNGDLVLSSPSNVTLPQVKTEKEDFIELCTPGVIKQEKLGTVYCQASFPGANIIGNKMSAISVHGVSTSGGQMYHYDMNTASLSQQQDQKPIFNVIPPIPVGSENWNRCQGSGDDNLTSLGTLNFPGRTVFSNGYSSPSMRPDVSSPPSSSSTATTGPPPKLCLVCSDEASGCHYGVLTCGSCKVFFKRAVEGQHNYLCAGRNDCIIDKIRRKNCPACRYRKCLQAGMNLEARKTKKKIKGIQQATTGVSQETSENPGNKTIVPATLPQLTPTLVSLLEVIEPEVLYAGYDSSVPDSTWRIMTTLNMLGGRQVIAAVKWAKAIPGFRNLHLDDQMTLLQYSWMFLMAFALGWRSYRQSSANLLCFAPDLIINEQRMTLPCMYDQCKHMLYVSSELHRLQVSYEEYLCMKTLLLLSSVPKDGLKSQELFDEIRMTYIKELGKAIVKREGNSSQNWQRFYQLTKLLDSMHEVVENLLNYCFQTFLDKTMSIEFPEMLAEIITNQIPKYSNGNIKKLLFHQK

O=C(c1ccccc1)c1ccc(O)cc1O
inactive: all assays above

O=C1OC2(c3cc(Br)c(O)c(Br)c3Oc3c2cc(Br)c(O)c3Br)c2c(Cl)c(Cl)c(Cl)c(Cl)c21
active: [4] 2 µM [fluorescent] and 14.1 µM [fluorescent] | [5] 1.78 µM [fluorescent] and 10 µM [fluorescent]
49.1 µM (active) and inactive: [9]
inactive: all other assays above

CC1=CC2C3CC(C=C3C)C2C1 (stereo not given)
inactive: all assays above

S=C(NC1CCCCC1)NC1CCCCC1
inactive: all assays above

CC(=O)c1ccccn1
not listed: [8] | [9]
inactive: all other assays above

C#C[C@]1(O)CC[C@H]2[C@@H]3CCC4=Cc5oncc5C[C@]4(C)[C@H]3CC[C@@]21C
active: [9] 5.35 µM
inactive: all other assays above

OCCO
not listed: [8] | [9]
inactive: all other assays above

C=C(C)C1CC=C(C)CC1 (stereo not given)
not listed: [8] | [9]
inactive: all other assays above

Nc1ncnc2nc[nH]c12
inactive: all assays above

COc1ccc(OC)c(C(O)CNC(=O)CN)c1 (stereo not given)
inactive: all assays above

c1ccc2sc(SSN3CCOCC3)nc2c1
not listed: [8] | [9]
inactive: all other assays above

CC(=O)O[C@]1(C(C)=O)CC[C@H]2[C@@H]3C=C(Cl)C4=CC(=O)[C@@H]5C[C@@H]5[C@]4(C)[C@H]3CC[C@@]21C
not listed: [8] | [9]
inactive: all other assays above

CCCCOCCOCCO
inactive: all assays above

COC(=O)CCC(=O)OC
inactive: all assays above

CC1=CCC(C(C)(C)O)CC1 (stereo not given)
not listed: [8] | [9]
inactive: all other assays above

O=Cc1ccccc1O
inactive: all assays above

C[Si](C)(C)O[Si](C)(C)C
not listed: [8] | [9]
inactive: all other assays above

CN(C)C(=N)N=C(N)N
2.56 µM (active) and inactive: [8]
inactive: all other assays above

CN(C)CCC=C1c2ccccc2CCc2ccccc21
not listed: [9]
inactive: all other assays above

CN(C)CCN(Cc1cccs1)c1ccccn1
inactive: all assays above
